SMILES strings stand for the structures. Among all 360,000 compounds or so, about 2,300 (0.64%) were called active. The full list was thinned out, with actives kept by preference. Values without a mark were called inactive.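 How the source made its calls: active means compounds giving at least 50% protection of heart cells from peroxide-induced death in the single-dose screen, raw or plate-pattern-corrected value; inactive means the rest.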

Protection from H2O2 cell death data for 80 compounds are collected here from PubChem BioAssay AID588492 (Sanford-Burnham Center for Chemical Genomics, 2011).

The test can be described thus: cardioprotection against H2O2-induced cell death, primary screen, uHTS, H9c2 cells, ATPLite luminescence (AID 588492).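 Further: 0% = DMSO wells with peroxide and 100% = DMSO wells without peroxide.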 The following applies: H9c2 cardiomyocytes, H2O2 injury protection, 2 h, at 20 µM, stronger effect = higher value. In general terms: Cellular ATP, detected with luciferase, serves as a proxy for viable cell number.
Turning to `Cc1cc(-n2nc(C)cc2C)n2ncc(-c3ccccc3)c2n1`, the protection from H2O2 cell death is 14.3%.

Regarding `CC(=O)Nc1cccc(-c2nc3ccccc3s2)c1C`, the protection from H2O2 cell death is -3.3%.

Take `Cc1nc2ccccc2n1CC(=O)N/N=C/c1cccs1`: the protection from H2O2 cell death was -3.1%.

In the case of `CCSc1nnc(SCC(=O)NNC(=O)c2ccccc2F)s1`, the protection from H2O2 cell death was -2.9%.

For the compound `Cc1ccccc1NC(=O)CSC1=NCCN1`, the protection from H2O2 cell death is -2%.

On to `O=C(Nc1nnc(-c2ccccc2)o1)c1cccc(S(=O)(=O)N2CCOCC2)c1`, for which the protection from H2O2 cell death is 10.2%.

In the case of `CCOc1cc(N2CCOCC2)c(OCC)cc1NC(=O)COc1cccc2cccnc12`, the protection from H2O2 cell death is 50.1% (active).

As for `Cn1c(SCC(=O)N/N=C/c2ccc(O)c(O)c2)nc2ccccc21`, the protection from H2O2 cell death was 70.9% (active).

Take `CN(C)c1nc(NN)nc(Nc2ccc(F)cc2)n1`: the protection from H2O2 cell death is -2.7%.

In the case of `O=C1CCN(Cc2ccc([N+](=O)[O-])cc2)CCN1[C@H](CO)Cc1ccccc1`, the protection from H2O2 cell death is 0.1%.

On to `CCOc1cccc(-c2nnc(SCC(=O)NC3CC3)n2C)c1`, for which the protection from H2O2 cell death was -1.8%.

Consider `COc1ccc(S(=O)(=O)N2CCN(c3cnccn3)CC2)cc1`, for which the protection from H2O2 cell death was -1.4%.

`O=C(c1ccc(O)cc1)c1ccc(C(=O)O)c(C(=O)O)c1`: the protection from H2O2 cell death is 5.7%.

Consider `CC(=O)NC(c1cccc(F)c1)c1nc(-c2cccc(F)c2)cs1` (stereo not given), for which the protection from H2O2 cell death was -2.7%.

As for `Nc1nonc1-n1nnc(C(=O)N/N=C/c2cc(Br)ccc2O)c1CSC1=NCCS1`, the protection from H2O2 cell death is 56.9% (active).

`c1ccc(-c2cc(-c3nnc4sc(-c5ccccn5)nn34)[nH]n2)cc1`: the protection from H2O2 cell death was 63.3% (active).

Regarding `COc1ccc(S(=O)(=O)NCCc2cc3ccc(C)c(C)c3[nH]c2=O)cc1`, the protection from H2O2 cell death was -9.7%.

Turning to `COc1ccc(N(CC(=O)N/N=C/c2cccs2)S(=O)(=O)c2ccc(OC)c(OC)c2)cc1`, the protection from H2O2 cell death is 52.7% (active).

As for `CCO[C@H]1OC(C(=O)N2CCOCC2)=C[C@@H](c2ccc3c(c2)OCO3)[C@@H]1CCCO`, the protection from H2O2 cell death is 2.8%.

As to `O=C(NCCc1ccc(Cl)cc1)c1cccc(N2CCCC2=O)c1`, the protection from H2O2 cell death is -1.2%.

In the case of `Cc1nc(N2CCN(c3ccccn3)CC2)c2c(C)c(C(=O)Nc3ccc(F)c(Cl)c3)sc2n1`, the protection from H2O2 cell death was 31.9%.

`CCNC(=O)C1(C)CCCN1C(=O)c1ccc(N(C)C)cc1` (stereo not given): the protection from H2O2 cell death was 0.7%.

Regarding `CC1CCN(C(=O)CN(c2ccc(Oc3ccccc3)cc2)S(C)(=O)=O)CC1`, the protection from H2O2 cell death is -13.4%.

Turning to `Cc1cc(C)c2nc(N3CCC(C(=O)NCCN4CCOCC4)CC3)sc2c1`, the protection from H2O2 cell death is -1.3%.

For the compound `Cc1ccc(N/C(N)=N/c2nc(C(F)(F)F)cc(C(F)(F)F)n2)cc1`, the protection from H2O2 cell death was -14.8%.

Take `CNc1nnc(-c2ccco2)s1`: the protection from H2O2 cell death was 3.7%.

Regarding `CC1CCN(S(=O)(=O)c2nnc(NC(=O)COc3ccccc3F)s2)CC1`, the protection from H2O2 cell death is -6.3%.

As for `CCN1CCN(C(c2cccnc2)c2cc(Cl)c3cccnc3c2O)CC1` (stereo not given), the protection from H2O2 cell death is 64% (active).

Turning to `COC(=O)[C@@H]1CCCN1C(=O)c1cc(COc2cccc3cccnc23)on1`, the protection from H2O2 cell death was 11.6%.

Consider `CC(C)CNC(=S)NNC(=O)c1ccccc1OC(F)F`, for which the protection from H2O2 cell death was -3.4%.

With `Cc1nc(N2CCOCC2)c2c(C)c(C(=O)Nc3ccc(C(F)(F)F)cc3)sc2n1`, the protection from H2O2 cell death is -3.8%.

Turning to `C/C(=N/Nc1nc(-c2ccccc2)c(CC(=O)O)s1)c1ccccc1`, the protection from H2O2 cell death was -8.5%.

As to `COc1ccc2oc(C(=O)N(CC(C)C)C3CCS(=O)(=O)C3)c(C)c2c1` (stereo not given), the protection from H2O2 cell death was 2.8%.

On to `COc1ccc(S(=O)(=O)N2CCCCCC2)cc1NC(=O)Cc1ccc(OC)c(OC)c1`, for which the protection from H2O2 cell death is 4%.

As for `Cn1c2ccc(F)cc2c2nnc(NN)nc21`, the protection from H2O2 cell death is 56.4% (active).

As for `O=C(CN1C(=O)c2cccnc2Oc2ccc(Cl)cc21)Nc1ccc(F)cc1`, the protection from H2O2 cell death is 21.7%.

Regarding `CC(Oc1ccc(Cl)cc1)C(=O)OCC(=O)Nc1ncc(Cl)cc1Cl` (stereo not given), the protection from H2O2 cell death was 7.1%.

Regarding `CC1(C)Cc2c(C#N)c(SCc3nc4ccccc4[nH]3)nc(N3CCOCC3)c2CO1`, the protection from H2O2 cell death is 50.1% (active).

`CCc1nc2ccc(C(=O)NC3CCN(Cc4ccccc4)CC3)cn2c1N(C)CCN1CCOCC1`: the protection from H2O2 cell death is 7%.

As for `COc1ccccc1C(=O)NC(CCSC)C(=O)NNC(=O)c1ccccc1C` (stereo not given), the protection from H2O2 cell death was 4.9%.

Consider `CN(Cc1ccccc1F)c1cc2c(c3c1ccn3C)C1CCC2O1` (stereo not given), for which the protection from H2O2 cell death was -4.4%.

As for `C=CCn1c(-c2ccc(Cl)cc2)ccc(C#N)c1=O`, the protection from H2O2 cell death was -10%.

As to `CCCCNC(=O)C(C)N(CCN(C)C)C(=O)CCCCCN1C(=O)NC(c2ccc(Cl)cc2)C(C(=O)OCc2ccccc2)=C1C` (stereo not given), the protection from H2O2 cell death is -27%.

Consider `COC(=O)c1c(C(=O)OC)c2n(c1C)CCS2`, for which the protection from H2O2 cell death was -0.3%.

As for `O=C(CNS(=O)(=O)c1ccc2c(c1)OCCCO2)N1CCN(c2ccc(F)cc2)CC1`, the protection from H2O2 cell death was -3.7%.

As to `O=C(COc1cccc2c1CCNC2=O)NC1CCCCC1`, the protection from H2O2 cell death is 56.1% (active).

Regarding `CCN(CC)CCNc1ccc(Cl)cc1[N+](=O)[O-]`, the protection from H2O2 cell death was 9.1%.

For `Cc1nnc(C)c2c(C)n(N)c(C)c12`, the protection from H2O2 cell death is 15.4%.

For `CC(C)[C@@H]1COC(c2cccc(C3=N[C@H](C(C)C)CO3)c2)=N1`, the protection from H2O2 cell death was -14.6%.

Consider `CN(C)S(=O)(=O)c1ccc(NC(=O)COC(=O)c2n[nH]c3ccccc23)cc1`, for which the protection from H2O2 cell death was -11.7%.

As to `O=C(COC(=O)c1ccc(S(=O)(=O)N2CCCCCC2)cc1)Nc1ccccc1C(F)(F)F`, the protection from H2O2 cell death is 2.5%.

Consider `O=[N+]([O-])c1cc(Cl)cc(/C=N/NC(=S)Nc2cc(S(=O)(=O)N3CCOCC3)ccc2Cl)c1O`, for which the protection from H2O2 cell death was -20.3%.

On to `CCOc1ccc2[nH]c(=O)c(CN(CCCO)S(=O)(=O)c3ccc(F)cc3)cc2c1`, for which the protection from H2O2 cell death is 18.6%.

As for `COc1ccc(S(=O)(=O)N2CCN(C(=S)NCC3CCCO3)CC2)cc1OC` (stereo not given), the protection from H2O2 cell death is -4.4%.

Take `C[C@@H]1CN([C@H](C)CO)S(=O)(=O)c2ccc(C#C[C@@H](C)O)cc2O[C@@H]1CN(C)Cc1ccc(-c2ccccc2)cc1`: the protection from H2O2 cell death is -5.2%.

As for `CCOc1cc(N2CCOCC2)c(OCC)cc1NC(=O)C1=NN(c2cccc(C)c2)C(=O)CC1`, the protection from H2O2 cell death is 15.6%.

As to `CCN(CC(=O)NC(=O)NCc1ccccc1)Cc1nc2ccccc2c(=O)[nH]1`, the protection from H2O2 cell death was 7.1%.

Turning to `COc1ccccc1N(C)S(=O)(=O)c1ccc(Cl)c(C(=O)Nc2ccncc2)c1`, the protection from H2O2 cell death was -8.6%.

Regarding `CCOc1cc(-c2cc(-c3ccc(NC(C)=O)cc3)nc(N)c2C#N)ccc1O`, the protection from H2O2 cell death is 65.8% (active).

Regarding `CN(C)C(=O)c1cccc(-c2cnc3c(NC=O)cc(-c4ccc(F)cc4)cn23)c1`, the protection from H2O2 cell death was 12.9%.

As to `CCOCCCNC(=O)C(NC(=O)c1ccc(=O)[nH]c1)c1ccc(Cl)cc1` (stereo not given), the protection from H2O2 cell death is -7.9%.

In the case of `COc1ccc(-c2ccc(C(=O)NC(C)C)c3occc23)c(C)c1`, the protection from H2O2 cell death was 5.9%.

In the case of `N#Cc1ccsc1NC(=O)CN1CCN(S(=O)(=O)c2cc(Cl)ccc2Cl)CC1`, the protection from H2O2 cell death was 8.3%.

`Cc1c(C(=O)Nc2ccccc2Cl)oc2ccc(S(=O)(=O)N3CCC4(CC3)OCCO4)cc12`: the protection from H2O2 cell death is 0.9%.

Take `C/C(=N\NC(=O)c1cccc([N+](=O)[O-])c1)c1cccnc1`: the protection from H2O2 cell death was 9.5%.

Turning to `C[C@@H]1C(c2ccc(F)cc2)=NN(c2ccc(Br)cc2)[C@H]1C(=O)N1CCOC1=O`, the protection from H2O2 cell death was -1.3%.

Regarding `COc1ccc(-c2nn3c(-c4ccccc4)nnc3s2)cc1OC`, the protection from H2O2 cell death is 63.1% (active).

For the compound `Oc1c(C(c2ccccn2)N2CCOCC2)ccc2cccnc12` (stereo not given), the protection from H2O2 cell death was 64.9% (active).

For `O=C(NCC1(N2CCCCC2)CCCCC1)c1cccc(S(=O)(=O)Nc2ccccc2Cl)c1`, the protection from H2O2 cell death was 28.2%.

With `COc1cc(/C=N/NC(=O)c2ccccc2)ccc1OS(=O)(=O)c1ccccc1`, the protection from H2O2 cell death was 81.8% (active).

Take `O=C(CN1CCN(S(=O)(=O)c2cc(Cl)ccc2Cl)CC1)c1ccc(O)c(O)c1`: the protection from H2O2 cell death is 55.1% (active).

`Oc1cc2c(cc1O)CN(C(=S)NCCc1ccc(Cl)cc1)CCC2`: the protection from H2O2 cell death is 74.4% (active).

Consider `COc1cccc(-c2cc(NC(C)=O)c3ncc(-c4cccc(C(C)=O)c4)n3c2)c1`, for which the protection from H2O2 cell death is 24.1%.

`COc1ccc(C(=O)Nc2ccc(C(=O)NCC3CCCO3)cc2)c(OC)c1OC` (stereo not given): the protection from H2O2 cell death was 10.2%.

For `CC(C(=O)Nc1ccc(S(=O)(=O)N2CCCC2)cc1)N(C)Cc1ccc(F)cc1` (stereo not given), the protection from H2O2 cell death is 0.3%.

As to `O=C(Nc1cccc(-c2nc3ccccc3[nH]2)c1)c1ccc(C(=O)Nc2cccc(-c3nc4ccccc4[nH]3)c2)cc1`, the protection from H2O2 cell death is 49.1% (active).

For `Cc1ccc(C)c(NC(=O)CSc2nc3c(oc4ccccc43)c(=O)n2-c2ccccc2)c1`, the protection from H2O2 cell death is -6.4%.

Take `Oc1ccccc1C=NC1CCCCC1N=Cc1ccccc1O` (stereo not given): the protection from H2O2 cell death was 7.8%.

As for `O=C(NN=Cc1ccccc1O)C(=O)NN=Cc1ccccc1O`, the protection from H2O2 cell death is 53.6% (active).

As for `COc1ccccc1C(=O)C(O)c1ccccc1OC` (stereo not given), the protection from H2O2 cell death is 1.8%.
